Among the data in PubChem BioAssay (EPA / NIEHS) are outcome and AC50 values, retold here.

Usually AC50 stands for the midpoint of the concentration-response curve, whichever way the signal moves.

SMILES strings stand for the structures. Active and inactive are the calls of the source. Rule for the calls: active = hit-call score of the fitted dose curve at least 0.9, where 1 is the maximum; inactive = score below 0.9.

Read-out in the experiment: growth arrest and DNA damage 45 (GADD45B), GADD45B (gene 4616)
The experiment is described as follows: LTEA_HepaRG_GADD45B: Life Technologies and Expression Analysis (LTEA) Assay for growth arrest and DNA damage 45 (GADD45B) using HepaRG (AID 2283461). Particulars: mRNA level, 48 h; actives raise or lower the signal. The procedure: LTEA_HepaRG is a cell based, multiplexed-readout assay that uses HepaRG, a human liver cell line, with measurements taken at 48 hours after chemical dosing on a 96-well plate.LTEA_HepaRG_GADD45B is one of 102 assay component(s) measured in the LTEA HepaRG cell culture assay. It is a marker of Cell proliferation, survival, death.Data from the assay component LTEA_HepaRG_GADD45B was analyzed into 1 endpoint. This assay endpoint, LTEA_HepaRG_GADD45B, was analyzed with bidirectional fitting relative to DMSO as the negative control and baseline of activity. Using a type of inducible reporter, measures of mRNA induction for gain or loss-of-signal activity can be used to understand regulation of transcription factor activity. To generalize the intended target to other relatable targets, this assay endpoint is annotated to the mutagenicity response intended target family, where the subfamily is Cell proliferation, survival, death.
A total of 1060 chemcials from the ToxCast library were tested in eight-point concentration-response experiments. Cell culture and cytotoxicity assays were conducted at Thermo Fisher Scientific's Custom Services facility (Madison, WI). A single lot of human HepaRG cells (Thermo Fisher Scientific, Frederick, MD) was used for the cell culture experiments. 96-well format collagen type I coated plates of human HepaRG cells were prepared using established methods. Briefly, cryopreserved HepaRG cells were thawed, plated at a density of approximately 100,000 cells/well in HepaRG Thaw, Plate, and General Purpose media (HPRG770, Thermo Fisher Scientific), and incubated for 48 hours. 0.5% DMSO was selected as vehicle control to balance the requisite need of DMSO in HepaRG cultures to maintain differentiation (for example, baseline metabolism, proportions of hepatocytes vs. cholangiocytes), while enabling further hepatic receptor pathway activation (for example, PXR and CAR) in response to chemical exposure. 48 hours after plating, the culture medium was replaced with HepaRG Serum-Free Incudtion Media. Cells were exposed to each test chemical in duplicate and maintained in CO2 incubators for another 48 hours. Chemical plates were thawed to room temperature and 200x concentrations of treatment groups were prepared. 8-point conentration-reponse curves were made with the highest exposure at 100 uM, followed by half-log dilutions, all in 0.5% DMSO. Each test plate contained variouse controls, induction positive controls (1mM phenobarbital), cytotoxicity positive controls ([…] aflatoxin B1), vehicle controls (0.5% DMSO), and total lysis controls (0.5% DMSO). Cell morphology images were taken using an Essen IncuCyte FLR automated microscope, with six 96-well plates imaged in about 24 minutes. Images were captured and exported and JPEG files. Spent culture media was transfered to black-well plates for the LDH assay, and remaining media was sorted at -80 C for later use. Cells were treated with RLT buffer and frozen until shipped for gene expression analysis. Total RNA was isolated from the cell suspension in 75 uL of Buffer RLT (Qiagen, Germantown, MD 20874) by Quintiles/Expression Analysis (Durham, NC) using a custom isolation procedure. Total RNA from each plate well was transferred to a preamplification plate. Fluidigm's 96.96 Dynamic ArrayTM (Fluidigm, Amsterdam, the Netherlands) technology was used for gene expression analyses by quantitative reverse transcription polymerase chain reaction (qRT-PCR, performed by Quintiles/Expression Analysis, Durham, NC)89. Standard TaqManTM Assays (Applied Biosystems/ThermoFisher Scientific, Foster City, CA) were used to assess the expression of 93 genes selected based on their selectivity and sensitivity to important hepatic receptors known to be modulated by environmental chemicals; importance in human hepatocyte functionality; and hepatotoxicity. […]
With `C=C(C)CN(CC)c1c([N+](=O)[O-])cc(C(F)(F)F)cc1[N+](=O)[O-]`, the result was inactive.

For `COc1cc(Cl)c(OC)cc1Cl`, the result was inactive.

For `Nc1c(Cl)c(F)nc(OCC(=O)O)c1Cl`, the result was inactive.

On to `CCNP(=S)(OC)O/C(C)=C/C(=O)OC(C)C` (stereo not given), for which the result was inactive.

Regarding `CCCCC(C#N)(Cn1cncn1)c1ccc(Cl)cc1` (stereo not given), the compound was classed as inactive.

Consider `CCOc1nc(C(Cl)(Cl)Cl)ns1`, for which the AC50 was 1.23 µM (active).

For the compound `CCCN(CC)CC1COC2(CCC(C(C)(C)C)CC2)O1` (stereo not given), the call was inactive.

`COC(=O)NC(=S)Nc1ccccc1NC(=S)NC(=O)OC`: the compound was called inactive.

Consider `CSC(=O)c1c(C(F)F)nc(C(F)(F)F)c(C(=O)SC)c1CC(C)C`, for which the result was inactive.

Consider `CCOP(=S)(OCC)Oc1nc(Cl)n(C(C)C)n1`, for which the result was inactive.

For `O=P(O)(O)CCCl`, the compound was classed as inactive.

With `O=C1C2CC=CCC2C(=O)N1SC(Cl)(Cl)Cl` (stereo not given), the outcome was inactive.

For `COP(=O)(OC)O/C(C)=C/C(=O)N(C)C`, the compound was classed as inactive.

Turning to `N#Cc1c[nH]cc1-c1cccc2c1OC(F)(F)O2`, the AC50 was 27.1 µM (active).

As to `COCC(=O)N(c1c(C)cccc1C)C(C)C(=O)OC` (stereo not given), the result was inactive.

Consider `CCCCOCN(C(=O)CCl)c1c(CC)cccc1CC`, for which the outcome was inactive.

With `CCNC(=O)NC(=O)C(C#N)=NOC`, the outcome was inactive.

For `Clc1nc(Cl)nc(Nc2ccccc2Cl)n1`, the outcome was inactive.

Consider `Cc1nc(N(C)C)nc(OC(=O)N(C)C)c1C`, for which the result was inactive.

Turning to `CNC(=O)N(C)c1nnc(C(C)(C)C)s1`, the result was inactive.

With `CC(C)N1C(=O)N(c2ccccc2)CSC1=NC(C)(C)C`, the result was inactive.

For the compound `COP(=S)(OC)Oc1ccc([N+](=O)[O-])c(C)c1`, the result was inactive.

With `Cc1cc(C)nc(Nc2ccccc2)n1`, the compound was classed as inactive.

In the case of `Nc1c(Cl)c(Cl)nc(C(=O)O)c1Cl`, the result was inactive.

Take `CCOP(=O)(OCC)Oc1nc(Cl)c(Cl)cc1Cl`: the compound was called inactive.

On to `COCC(C)N(C(=O)CCl)c1c(C)csc1C` (stereo not given), for which the AC50 is 74.1 µM (active).

`CN/C(=N\[N+](=O)[O-])NCc1cnc(Cl)s1`: the result was inactive.

For the compound `COc1cc(OC)nc(NC(=O)NS(=O)(=O)c2ncccc2OCC(F)(F)F)n1`, the compound was classed as inactive.

For `O=c1n(Cl)c(=O)n(Cl)c(=O)n1Cl`, the outcome was inactive.

For `CCCC(=NOCC)C1=C(O)CC(CC(C)SCC)CC1=O` (stereo not given), the call was inactive.

In the case of `CC(C)Nc1nc(Cl)nc(NC(C)C)n1`, the call was inactive.

Turning to `OC(c1ccc(Cl)cc1)(c1ccc(Cl)cc1)C(Cl)(Cl)Cl`, the outcome was inactive.

As to `CN=C=S`, the compound was classed as inactive.

Turning to `COCc1cnc(C2=NC(C)(C(C)C)C(=O)N2)c(C(=O)O)c1` (stereo not given), the outcome was inactive.

`CC(C)C1(C)N=C(c2ncccc2C(=O)O)NC1=O` (stereo not given): the result was inactive.

With `CC1(C)C(C(=O)OC(C#N)c2cccc(Oc3ccccc3)c2)C1(C)C` (stereo not given), the call was inactive.

In the case of `CC1(C)CCC(=Cc2ccc(Cl)cc2)C1(O)Cn1cncn1` (stereo not given), the call was inactive.

For `CCN(CC)c1nc(C)cc(OP(=S)(OC)OC)n1`, the compound was classed as inactive.

On to `COC(=O)NS(=O)(=O)c1ccc(N)cc1`, for which the call was inactive.

For `CC1(C)CON(Cc2ccccc2Cl)C1=O`, the compound was called inactive.
